A short description of test [1]: Quantitative High-Throughput drug screen in 47 multiple myeloma cell lines against the NCATS MIPE library collection: OCIMY1_PLB cell viability assay (AID 1918979). Further: nearly all actives have a fitted effect of over 35% in size. Further: potency means the concentration at half of the fitted maximal effect. A digest of the protocol: (§1)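 qHTS format: cells plated (500/well), pin-dosed with MIPE 4.0 compounds, kept 48 h at 37 °C. Readout was CellTiter-Glo luminescence, median RLU.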
A short description of test [2]: Quantitative High-Throughput drug screen in 47 multiple myeloma cell lines against the NCATS MIPE library collection: MM1S_ATCC cell viability assay (AID 1918980). Further: nearly all actives have a fitted effect of over 45% in size. Further: potency means the concentration at half of the fitted maximal effect. The method, boiled down: as §1
A short description of test [3]: Quantitative High-Throughput drug screen in 47 multiple myeloma cell lines against the NCATS MIPE library collection: LP1_DSMZ cell viability assay (AID 1918982). Further: nearly all actives have a fitted effect of over 35% in size. Further: potency means the concentration at half of the fitted maximal effect. The method, boiled down:
as §1

Test [4] in a line: Quantitative High-Throughput drug screen in 47 multiple myeloma cell lines against the NCATS MIPE library collection: KMS28PE_JCRB cell viability assay (AID 1918983). Further: nearly all actives have a fitted effect of over 35% in size. The method, boiled down: as §1
The nature of test [5]: Quantitative High-Throughput drug screen in 47 multiple myeloma cell lines against the NCATS MIPE library collection: L363_DSMZ cell viability assay (AID 1918984). Further: nearly all actives have a fitted effect of over 40% in size. Further: potency means the concentration at half of the fitted maximal effect. The note with it: L363 myeloma viability, CellTiter-Glo ATP luminescence, 48 h; viability (% of control): at 45.8 µM (top of the series). The method, boiled down:
as §1
A general note: In ATP-based viability assays light output follows the ATP content of the culture.

Test [6] is described as follows: Quantitative High-Throughput drug screen in 47 multiple myeloma cell lines against the NCATS MIPE library collection: OCIMY5_PLB cell viability assay (AID 1918988). Further: nearly all actives have a fitted effect of over 65% in size. Further: potency means the concentration at half of the fitted maximal effect. A digest of the protocol: as §1
The nature of test [7]: Quantitative High-Throughput drug screen in 47 multiple myeloma cell lines against the NCATS MIPE library collection: OPM1_PLB cell viability assay (AID 1918989). Further: nearly all actives have a fitted effect of over 40% in size. Further: potency means the concentration at half of the fitted maximal effect. A digest of the protocol:
as §1

Test [8] is described as follows: Quantitative High-Throughput drug screen in 47 multiple myeloma cell lines against the NCATS MIPE library collection: MM1R_ATCC cell viability assay (AID 1918981). Further: nearly all actives have a fitted effect of over 35% in size. Further: potency means the concentration at half of the fitted maximal effect. A digest of the protocol: as §1
A short description of test [9]: Quantitative High-Throughput drug screen in 47 multiple myeloma cell lines against the NCATS MIPE library collection: KMS34_JCRB cell viability assay (AID 1918985). Further: nearly all actives have a fitted effect of over 40% in size. Further: potency means the concentration at half of the fitted maximal effect. The method, boiled down:
as §1

Test [10] in a line: Quantitative High-Throughput drug screen in 47 multiple myeloma cell lines against the NCATS MIPE library collection: OCIMY7_PLB cell viability assay (AID 1918987). Further: nearly all actives have a fitted effect of over 65% in size. Further: potency means the concentration at half of the fitted maximal effect. The following applies: OCI-MY7 myeloma viability, CellTiter-Glo ATP, 48 h; viability (% of DMSO): at 45.8 µM (top of the series). A digest of the protocol:
as §1

The structures appear in SMILES notation. Results filed as inconclusive are left out. Active and inactive are the calls of the source. The call rests on the fitted dose curve; in most records, active means well fitted cell-killing curve with a large enough effect; inconclusive means small, poorly fitted or top-dose-only effect, or effect the other way; inactive means no such curve, though single readings can be large or run the other way.

The source of these data is PubChem BioAssay (NCATS).

In the case of `O=C(O)c1ccc(O)c2ncc(N3CCOCC3)cc12`, the Potency result in test [1], in [4] and in test [7] was “inactive” each time. Further, the Potency in test [2] was 23.5 µM (active); in test [3], 20.9 µM (active); in [5], 20.9 µM (active); in test [6], 13.2 µM (active).
Regarding `COc1cc2ncn(-c3cc(OCc4ccccc4S(C)(=O)=O)c(C#N)s3)c2cc1OC`, the Potency entry in test [1], in [8], in test [9] and in [7] was “inactive” throughout. Further, the Potency in test [2] is 20.9 µM (active).
`Cc1ccc2c(=O)c3cccc(CC(=O)O)c3oc2c1C`: in [1], the Potency result was “inactive”. Besides, the Potency in test [2] was 14.8 µM (active); in test [8], 18.7 µM (active); in test [10] it was 26.4 µM (active); in test [6], 18.7 µM (active).
For the molecule `OCCn1cc(-c2ccc3c(c2)CCC3=NO)c(-c2ccncc2)n1`, the Potency entry in test [1], in test [4], in test [9] and in test [7] was “inactive” in each case. In addition, the Potency in test [2] was 26.4 µM (active).
Turning to `COc1cc(CNC(=O)CCCCC=CC(C)C)ccc1O`, the Potency result in [1], in [2], in test [8], in [6] and in [7] was “inactive” each time. Besides, in test [10], the Potency is 14.8 µM (active).
As for `CCOC(=O)[C@H](CCc1ccccc1)N[C@@H](C)C(=O)N1CCCC1C(=O)O` (some centres not stated), the Potency result in test [1], in test [3], in test [4], in [10] and in test [7] was “inactive” each time. Besides, the Potency in test [2] is 10.5 µM (active).
For `CC1=C(C(=O)Nc2cc3cn[nH]c3cc2F)C(c2ccc(C(F)(F)F)cc2)CC(=O)N1` (configuration not stated), the Potency entry in [1], in test [8], in test [3], in [4], in test [5] and in [9] was “inactive” each time. The Potency result in test [6] and in [7] was “inactive” each time.
For `Cc1cc(C(C)Nc2ccccc2)c2nc(N3CCOCC3)cc(=O)n2c1` (configuration not stated), the Potency result in [1] is “inactive”. The results for the Potency in test [2], in [10] and in [7] were 0.332 µM (active), 2.09 µM (active) and 20.9 µM (active), respectively.
As for `CS(=O)(=O)c1ccc(C2=C(c3ccccc3)C(=O)OC2)cc1`, the Potency result in test [1], in test [8], in test [4], in test [5], in test [9] and in test [7] was “inactive” each time.
Take `CNC1[C@H](O)C(O[C@@H]2C(O)C(O[C@H]3O[C@H]([C@@H](C)NC)CC[C@H]3N)[C@@H](N)C[C@H]2N)OC[C@]1(C)O` (some centres not stated): the Potency entry in test [1], in [8], in test [3], in test [9], in [10] and in [6] was “inactive” throughout.
As to `Cc1cccc(Nc2nc(N[C@@H]3CCCC[C@H]3N)ncc2C(N)=O)c1`, the Potency in test [1] is 26.4 µM (active); in test [8], 26.4 µM (active); in [3], 18.7 µM (active); in test [5], 16.6 µM (active); in test [10] it was 6.62 µM (active); in test [7], 16.6 µM (active).
In the case of `CC(C)C[C@@H](C(=O)N[C@H](C(=O)OC1CCCC1)c1ccccc1)[C@H](O)C(=O)NO`, the Potency is 16.6 µM (active) in [1], 20.9 µM (active) in [2], 14.8 µM (active) in [10] and 20.9 µM (active) in test [6].
On to `O=c1[nH]c(=O)n([C@H]2C[C@@H](O)[C@@H](CO)O2)cc1I`, for which the Potency entry in test [1], in test [3], in [6] and in [7] was “inactive” throughout. Moreover, the Potency in test [8] was 6.62 µM (active); in test [9], 2.09 µM (active).
In the case of `CC=C(C(=CC)c1ccc(O)cc1)c1ccc(O)cc1`, the Potency entry in [1] was “inactive”. Besides, the Potency is 11.8 µM (active) in test [2], 13.2 µM (active) in test [5] and 16.6 µM (active) in test [6].
For the molecule `COc1cc([C@@H]2c3cc4c(cc3[C@@H](O[C@@H]3O[C@@H]5CO[C@@H](C)O[C@@H]5[C@H](O)[C@@H]3O)[C@H]3COC(=O)[C@H]23)OCO4)cc(OC)c1O`, the Potency result in test [1] was “inactive”. For the same molecule, the Potency in [2] is 0.264 µM (active); in test [9] it was 4.18 µM (active); in [6], 14.8 µM (active); in test [7] it was 14.8 µM (active).
Regarding `CCCCC(F)(F)[C@@]1(O)CC[C@H]2[C@H](CC(=O)[C@@H]2CCCCCCC(=O)O)O1`, the Potency result in test [1], in [8], in test [3], in test [4], in [5] and in test [7] was “inactive” in each case. The Potency in test [6] is 0.235 µM (active).
Take `Cc1nc(C(=O)NCC(=O)O)c(O)c2ccc(Oc3ccccc3)cc12`: the Potency entry in [1], in test [8], in test [4], in test [5], in test [10] and in test [6] was “inactive” in each case. Besides, in [7], the Potency result is “inactive”.
